Assay results: PubChem BioAssay (NCI)
Several values for one entry are separate records, joined by “and”; a condition that tells them apart may be missing. Equal entries are not always repeated. This is part of a sample that, as a whole, favours compounds with a hit. Of some 79,000 tested, about 15% had one in any assay. More than one record can exist for a structure, and the calls need not agree. Activity calls are given as the source filed them. Rule as the data show it: active = growth inhibition above about 70%; inactive = the rest.

Experiments:
[1] = NCI Yeast Anticancer Drug Screen. Data for the rad50 strain (AID 155);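 also: 0% = growth of vehicle-only cultures of the same strain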; conditions: S. cerevisiae rad50 strain growth inhibition, stronger effect = higher value
In short: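 DNA repair mutant yeast, compound exposure, growth read-out; inhibition is taken relative to vehicle.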

[2] = NCI Yeast Anticancer Drug Screen. Data for the mec2-1 strain (AID 157); conditions: S. cerevisiae mec2-1 strain, stronger effect = higher value
In short: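 Yeast mec2-1 mutant treated with compound. Readout: growth inhibition vs vehicle controls.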

[3] = NCI Yeast Anticancer Drug Screen. Data for the sgs1 mgt1 strain (AID 161);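 also: 0% = growth of cultures given vehicle only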; conditions: S. cerevisiae sgs1 mgt1 strain, stronger effect = higher value
In short: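 Test agents were incubated with a DNA-repair-mutant yeast strain. Growth was then read and compared against vehicle-treated controls.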

[4] = NCI Yeast Anticancer Drug Screen. Data for the cln2 rad14 strain (AID 165);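 also: 0% = growth equal to vehicle treated cultures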; conditions: S. cerevisiae cln2 rad14 strain, stronger effect = higher value
In short: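 cln2 rad14 yeast strain; compound exposure; growth inhibition read vs vehicle controls.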

[5] = NCI Yeast Anticancer Drug Screen. Data for the bub3 strain (AID 167); conditions: S. cerevisiae bub3 mutant strain, stronger effect = higher value
In short: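 In this screen, a yeast mutant lacking normal mitotic checkpoint function is challenged with compound. Relative growth versus vehicle gives the inhibition value.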

[6] = NCI Yeast Anticancer Drug Screen. Data for the mlh1 rad18 strain (AID 175); conditions: S. cerevisiae mlh1 rad18 strain growth inhibition, stronger effect = higher value
In short: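 Yeast w/ defined DNA-repair lesions; compound exposure; growth vs vehicle controls → % inhibition.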

[7] = at 5.0 µM (retest, dose inferred, filed as 0.5)
[8] = at 50.0 µM (retest, dose inferred, filed as 5.0)

Row | SMILES | growth inhibition [1, 7] | growth inhibition [1, 8] | growth inhibition ([1]; at 50.0 µM) | growth inhibition [2, 7] | growth inhibition [2, 8] | growth inhibition ([2]; at 50.0 µM) | growth inhibition [3, 7] | growth inhibition [3, 8] | growth inhibition ([3]; at 50.0 µM) | growth inhibition [4, 7] | growth inhibition [4, 8] | growth inhibition ([4]; at 50.0 µM) | growth inhibition [5, 7] | growth inhibition [5, 8] | growth inhibition ([5]; at 50.0 µM) | growth inhibition [6, 7] | growth inhibition [6, 8] | growth inhibition ([6]; at 50.0 µM)
1 | CCC[CH2][Sn]([CH2]CCC)([O]C(=O)C(N)CSC)[O]C(=O)C(N)CSC (stereo unspecified) | 7% (inactive) | 7% (inactive) | 90% (active) | 10% (inactive) | 10% (inactive) | 89.3% (active) | -5% (inactive) | -5% (inactive) | 86.2% (active) | 1% (inactive) | 1% (inactive) | 52.9% (inactive) | -4% (inactive) | -4% (inactive) | 88.8% (active) | -18% (inactive) | -18% (inactive) | 83.1% (active)
2 | CC(C)CCCC(C)CCC1C(=O)NC(=O)NC1=O (stereo unspecified) | 6% (inactive) | 23% (inactive) | -6.75% (inactive) and 8.2% (inactive) | -17% (inactive) | 4% (inactive) | -0.5% (inactive) and -2.3% (inactive) | -6% (inactive) | 21% (inactive) | -8.05% (inactive) and 38.9% (inactive) | -1% (inactive) | 3% (inactive) | -31.1% (inactive) and -44.4% (inactive) | -3% (inactive) | -3% (inactive) | -5.55% (inactive) and -18.1% (inactive) | 13% (inactive) | 48% (inactive) | 2.7% (inactive) and -0.7% (inactive)
3 | C/C(=N\NS(=O)(=O)c1ccc(C)cc1)C(CN1CCOCC1)C(c1ccccc1)c1c(O)c2ccccc2oc1=O (stereo unspecified) | 15% (inactive) | 15% (inactive) | 88.5% (active) | 4% (inactive) | 4% (inactive) | 85.8% (active) | 15% (inactive) | 15% (inactive) | 87.4% (active) | 5% (inactive) | 5% (inactive) | 89.2% (active) | 3% (inactive) | 3% (inactive) | 83.7% (active) | 9% (inactive) | 9% (inactive) | 87.6% (active)
4 | S=C(S)N1CCCCC1 | 42% (inactive) and 15% (inactive) | 57% (inactive) and 13% (inactive) | 73.5% (active) and 45.1% (inactive) and 29.9% (inactive) | 38% (inactive) and 19% (inactive) | 60% (inactive) and 6% (inactive) | 45.7% (inactive) and 90.3% (active) and 31.6% (inactive) | 42% (inactive) and 15% (inactive) | 99% (active) and 41% (inactive) | 60.5% (inactive) and 97.8% (active) and 25.5% (inactive) | 76% (active) and 3% (inactive) | 99% (active) and -48% (inactive) | 29.4% (inactive) and 33.2% (inactive) and 0.25% (inactive) | 56% (inactive) and 0% (inactive) | 90% (active) and -1% (inactive) | 37.6% (inactive) and 99.3% (active) and -10.9% (inactive) | 46% (inactive) and 31% (inactive) | 56% (inactive) and 27% (inactive) | 52.8% (inactive) and 70.8% (active) and 59.6% (inactive)
5 | N#CC(C#N)=Cc1ccc2c(c1)OC(Cl)O2 (stereo unspecified) | 25% (inactive) | 46% (inactive) | 59.6% (inactive) | 26% (inactive) | 27% (inactive) | 49.2% (inactive) | 15% (inactive) | 33% (inactive) | 57.5% (inactive) | 15% (inactive) | 18% (inactive) | 55.5% (inactive) | -11% (inactive) | 16% (inactive) | 55.9% (inactive) | 35% (inactive) | 35% (inactive) | 66.5% (inactive)
6 | COC(=O)[C@@]12OC[C@]34[C@H]([C@@H](O)[C@@H]1O)[C@@]1(C)CC(=O)C(O)=C(C)[C@@H]1C[C@H]3OC(=O)[C@H](OC(=O)/C=C(\C)C(C)C)[C@@H]24 | 96% (active) | 99% (active) | 91.5% (active) | 95% (active) | 100% (active) | 93.7% (active) | 96% (active) | 99% (active) | 93% (active) | 96% (active) | 99% (active) | 90.8% (active) | 93% (active) | 99% (active) | 91.5% (active) | 97% (active) | 99% (active) | 92% (active)
7 | O=C1C(Cl)=C(Cl)C(=O)N1c1ccc(F)cc1 | 53% (inactive) | 99% (active) | 52% (inactive) | 42% (inactive) | 100% (active) | 28.8% (inactive) | 28% (inactive) | 100% (active) | 88.3% (active) | 24% (inactive) | 99% (active) | 89.2% (active) | 35% (inactive) | 99% (active) | 90.8% (active) | 45% (inactive) | 100% (active) | 48.1% (inactive)
8 | COC(=O)C1=C(O)C(C(=O)OC)[C@]2(O)[C@@H](C(=O)OC)[C@H]1C[C@@H](c1ccccc1)[C@@H]2C(=O)OC (stereo partly specified) | 4% (inactive) | 98% (active) | 97.7% (active) | 3% (inactive) | 97% (active) | 98.3% (active) | 10% (inactive) | 97% (active) | 98.3% (active) | 11% (inactive) | 92% (active) | 84.3% (active) | 3% (inactive) | 97% (active) | 98.2% (active) | 10% (inactive) | 98% (active) | 98.6% (active)
9 | Nc1nc(N)c(-c2ccc(Cl)c(Cl)c2)c(CCc2ccc(CNC(=O)Nc3ccc(S(=O)(=O)F)cc3)cc2)n1 | 4% (inactive) | 28% (inactive) | 56.8% (inactive) | 0% (inactive) | 19% (inactive) | 34% (inactive) | -4% (inactive) | 35% (inactive) | 79.8% (active) | 1% (inactive) | 40% (inactive) | 25.8% (inactive) | -1% (inactive) | 25% (inactive) | 25% (inactive) | 4% (inactive) | 82% (active) | 84.7% (active)
10 | COc1cc[c]([Sb]([Br])([CH]=C(C)C)([CH]=C(C)C)[CH]=C(C)C)cc1 | -1% (inactive) | 67% (inactive) | 80.8% (active) | -5% (inactive) | 85% (active) | 76.5% (active) | -1% (inactive) | 62% (inactive) | 35% (inactive) | -12% (inactive) | 54% (inactive) | 49.2% (inactive) | -9% (inactive) | 72% (active) | 80.3% (active) | -6% (inactive) | 73% (active) | 72.8% (active)
11 | C[N-]c1nnnn1C.[Au+].c1ccc([PH+](c2ccccc2)c2ccccc2)cc1 | 99% (active) | 97% (active) | 96.3% (active) | 99% (active) | 95% (active) | 97.9% (active) | 99% (active) | 97% (active) | 97% (active) | 96% (active) | 95% (active) | 97.2% (active) | 98% (active) | 96% (active) | 96% (active) | 97% (active) | 94% (active) | 97% (active)
12 | O=C([O][Hg][CH2]C1CC(O)CC([CH2][Hg][O]C(=O)c2ccccc2)O1)c1ccccc1 (stereo unspecified) | 98% (active) | 98% (active) | 99% (active) | 98% (active) | 99% (active) | 99.2% (active) | 99% (active) | 99% (active) | 99.3% (active) | 96% (active) | 97% (active) | 97.4% (active) | 97% (active) | 99% (active) | 98.5% (active) | 99% (active) | 99% (active) | 98.6% (active)
